# PubChem BioAssay (EPA / NIEHS)
# Results filed as inconclusive are left out. Activity calls are given as the source filed them. The calls were made as follows, unless noted: active = hit-call score of the fitted dose curve at least 0.9, where 1 is the maximum; inactive = score below 0.9.
# Tests used:
# [1] = BSK_LPS_PGE2: BioMAP Diversity Plus: LPS Assay for Prostaglandin E2 (PGE2) Biomarker Activity (AID 2283082); settings: primary human HUVEC with PBMC; actives raise or lower the signal;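 as to AC50: secreted prostaglandin E2 measured by ELISA in LPS-stimulated co-culture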
# In short: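 Primary human endothelial cells and blood mononuclear cells, co-cultured with LPS, receive test chemical; PGE2 ELISA follows at 24 h, with SRB-stained parallel cultures flagging cytotoxicity.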
# [2] = read-out: Macrophage colony-stimulating factor (MCSF), CSF1 (gene 1435); assay: BSK_LPS_MCSF: BioMAP Diversity Plus: LPS Assay for Macrophage colony-stimulating factor (MCSF) Biomarker Activity (AID 2283083); settings: primary human HUVEC with PBMC; actives raise or lower the signal
# In short: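 Compound is added to a human vascular primary co-culture of umbilical vein endothelium and blood mononuclear cells. After 24 h, M-CSF is quantified by ELISA. Signal changes are fitted in both directions against DMSO.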
# [3] = read-out: Tissue Factor, F3 (gene 2152); assay: BSK_LPS_TissueFactor: BioMAP Diversity Plus: LPS Assay for Tissue Factor Biomarker Activity (AID 2283084); settings: primary human HUVEC with PBMC; actives raise or lower the signal
# In short: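 In this co-culture system of umbilical vein endothelium with PBMC, stimulated with LPS, cell-surface CD142 is detected by ELISA at 24 h. Endpoint values derive from bidirectional fitting, DMSO serving as baseline.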
# [4] = read-out: Tumor necrosis factor (Homo sapiens) (UniProt P01375); assay: BSK_LPS_TNFa: BioMAP Diversity Plus: LPS Assay for Tumour Necrosis Factor alpha (TNFa) Biomarker Activity (AID 2283085); settings: primary human HUVEC with PBMC; actives raise or lower the signal;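 as to AC50: TNFa protein level quantified by ELISA in the co-culture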
# In short: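 ELISA-based TNFa endpoint in a human endothelial–PBMC co-culture sampled 24 h post-exposure. Curves were fitted in both directions using DMSO as baseline of activity.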
# [5] = read-out: Vascular cell adhesion molecule 1 (VCAM1), VCAM1 (gene 7412); assay: BSK_LPS_VCAM1: BioMAP Diversity Plus: LPS Assay for Vascular cell adhesion molecule 1 (VCAM1) Biomarker Activity (AID 2283086); settings: primary human HUVEC with PBMC; actives raise or lower the signal
# In short: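 Measured by ELISA: VCAM-1 in LPS-activated HUVEC/PBMC co-cultures 24 h after treatment. Values reflect bidirectional fitting with DMSO as baseline.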
# CD38, CD38 (gene 952) = assay: BSK_SAg_CD38: BioMAP Diversity Plus: SAg Assay for CD38 Biomarker Activity (AID 2283087); settings: primary human HUVEC with PBMC; actives raise or lower the signal
# In short: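 Measures CD38 on a human endothelial/PBMC co-culture driven by SEB and TSST-1, 24 h after compound exposure, using ELISA with fluorescence detection; DMSO defines baseline for bidirectional curve fitting.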
# CD40, CD40 (gene 958) = assay: BSK_SAg_CD40: BioMAP Diversity Plus: SAg Assay for CD40 Biomarker Activity (AID 2283088); settings: primary human HUVEC with PBMC; actives raise or lower the signal
# In short: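 Fluorescence ELISA read-out of CD40 from umbilical vein endothelium plus peripheral blood mononuclear cells, sampled 24 h after dosing. Values come from bidirectional curve fitting with DMSO as baseline.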
# CD69, CD69 (gene 969) = assay: BSK_SAg_CD69: BioMAP Diversity Plus: SAg Assay for CD69 Biomarker Activity (AID 2283089); settings: primary human HUVEC with PBMC; actives raise or lower the signal;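 as to AC50: cell surface CD69 protein quantified by ELISA with fluorescence detection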
# In short: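 Primary human vascular co-culture (umbilical vein endothelium with peripheral blood mononuclear cells) exposed to test chemical for 24 h. CD69 levels quantified by fluorescence ELISA; DMSO served as negative control for bidirectional fitting.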
# [6] = read-out: Monocyte Chemoattractant Protein-1 (MCP1), CCL2 (gene 6347); assay: BSK_SAg_MCP1: BioMAP Diversity Plus: SAg Assay for Monocyte Chemoattractant Protein-1 (MCP1) Biomarker Activity (AID 2283090); settings: primary human HUVEC with PBMC; actives raise or lower the signal
# In short: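 Values derive from bidirectional fitting of ELISA-measured MCP1 against DMSO controls. Readings were taken 24 h after dosing human vascular endothelial cells co-cultured with peripheral blood mononuclear cells under superantigen stimulation.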
# [7] = read-out: E-selectin (Homo sapiens) (UniProt P16581); assay: BSK_SAg_Eselectin: BioMAP Diversity Plus: SAg Assay for Eselectin Biomarker Activity (AID 2283091); settings: primary human HUVEC with PBMC; actives raise or lower the signal
# In short: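 Primary human endothelial cells and peripheral blood mononuclear cells were co-cultured and exposed to chemical for 24 hours. E-selectin levels were then quantified by ELISA, with bidirectional curve fitting normalised to DMSO controls.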
# [8] = read-out: Monokine induced gamma interferon (MIG), CXCL9 (gene 4283); assay: BSK_SAg_MIG: BioMAP Diversity Plus: SAg Assay for Monokine induced gamma interferon (MIG) Biomarker Activity (AID 2283092); settings: primary human HUVEC with PBMC; actives raise or lower the signal
# In short: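 Endothelial cells and PBMC were co-cultured, exposed to test chemicals, and sampled 24 h later. MIG was measured by ELISA, and responses were fitted in both directions relative to DMSO.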
# [9] = BSK_SAg_PBMCCytotoxicity: PBMC Cytotoxicity Assessment in the BioMAP Diversity Plus: SAg Assay (AID 2283093); settings: primary human HUVEC with PBMC;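 also: PBMC viability measured as Alamar Blue reduction fluorescence at 546/580 nm; fitted both ways against DMSO so a hit may be loss or gain of signal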;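 as to AC50: PBMC superantigen activated with SEB plus TSST-1 one hour after compound addition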
# In short: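 Alamar Blue reduction (6 h, ex/em 546/580 nm) read after 90 h culture of PBMC pre-dosed 1 h then stimulated with SEB plus TSST-1, 20 ng/mL each. Gain or loss of signal fitted relative to DMSO.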
# [10] = read-out: Interleukin-8 (IL8), CXCL8 (gene 3576); assay: BSK_SAg_IL8: BioMAP Diversity Plus: SAg Assay for Interleukin-8 (IL8) Biomarker Activity (AID 2283094); settings: primary human HUVEC with PBMC; actives raise or lower the signal
# In short: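 Primary human endothelial cells with PBMC, exposed 24 h; IL-8 determined by ELISA, analysed bidirectionally relative to DMSO.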
# [11] = BSK_SAg_Proliferation: Cell Proliferation Assessment in the BioMAP Diversity Plus: SAg Assay (AID 2283095); settings: primary human HUVEC with PBMC;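 also: relative cell number as total protein by SRB absorbance in sub-confluent culture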
# In short: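 A human primary co-culture of umbilical vein endothelium and blood mononuclear cells receives compound; relative cell number is quantified at 96 h by SRB staining and 560 nm absorbance, with DMSO-referenced bidirectional curve fitting.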
# [12] = BSK_SAg_SRB: Viability Assessment in the BioMAP Diversity Plus: SAg Assay (AID 2283096); settings: primary human HUVEC with PBMC;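 also: cells read one day after compound addition; hits may be either gain or loss of signal compared with DMSO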
# In short: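 SRB absorbance at 560 nm served as the viability read-out. Cells (HUVEC plus peripheral blood mononuclear cells) were TCA-fixed and stained 24 h post-dosing; activity fitted in both directions against DMSO controls.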
# [13] = biological target: human CYP2A6, CYP2A6 (gene 1548) (UniProt P11509); assay: NVS_ADME_hCYP2A6: NovaScreen (NVS) CYP450-related Enzyme Activity (ADME) Assay for human CYP2A6 (AID 2283099; active = hit-call score of the fitted dose curve at least 0.9, where 1 is the maximum)
# Sequence of human CYP2A6, CYP2A6 (gene 1548) (P11509 whole entry, looked up): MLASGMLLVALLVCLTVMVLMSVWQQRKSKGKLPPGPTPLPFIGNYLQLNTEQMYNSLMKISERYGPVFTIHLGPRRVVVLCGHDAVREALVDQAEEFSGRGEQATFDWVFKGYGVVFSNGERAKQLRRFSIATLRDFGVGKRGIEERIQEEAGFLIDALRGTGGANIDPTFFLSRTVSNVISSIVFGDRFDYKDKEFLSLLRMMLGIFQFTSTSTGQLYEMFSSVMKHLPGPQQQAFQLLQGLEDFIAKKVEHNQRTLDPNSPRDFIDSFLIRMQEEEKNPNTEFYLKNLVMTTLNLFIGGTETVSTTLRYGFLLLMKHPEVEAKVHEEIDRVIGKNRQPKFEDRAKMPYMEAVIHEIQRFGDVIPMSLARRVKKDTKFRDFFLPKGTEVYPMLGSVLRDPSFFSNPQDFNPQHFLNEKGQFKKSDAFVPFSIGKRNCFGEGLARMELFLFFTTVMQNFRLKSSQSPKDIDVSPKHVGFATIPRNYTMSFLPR
# In short: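 Recombinant human CYP2A6 from insect cells was incubated with chemical for 0.5 h and activity read by fluorescence. Single-concentration duplicates at 10 uM preceded concentration-response testing to 20 uM, with activity referenced to acetonitrile.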
# [14] = biological target: human CYP1A1, CYP1A1 (gene 1543) (UniProt P04798); assay: NVS_ADME_hCYP1A1: NovaScreen (NVS) CYP450-related Enzyme Activity (ADME) Assay for human CYP1A1 (AID 2283100; active = hit-call score of the fitted dose curve at least 0.9, where 1 is the maximum)
# Sequence of human CYP1A1, CYP1A1 (gene 1543) (P04798 whole entry, looked up): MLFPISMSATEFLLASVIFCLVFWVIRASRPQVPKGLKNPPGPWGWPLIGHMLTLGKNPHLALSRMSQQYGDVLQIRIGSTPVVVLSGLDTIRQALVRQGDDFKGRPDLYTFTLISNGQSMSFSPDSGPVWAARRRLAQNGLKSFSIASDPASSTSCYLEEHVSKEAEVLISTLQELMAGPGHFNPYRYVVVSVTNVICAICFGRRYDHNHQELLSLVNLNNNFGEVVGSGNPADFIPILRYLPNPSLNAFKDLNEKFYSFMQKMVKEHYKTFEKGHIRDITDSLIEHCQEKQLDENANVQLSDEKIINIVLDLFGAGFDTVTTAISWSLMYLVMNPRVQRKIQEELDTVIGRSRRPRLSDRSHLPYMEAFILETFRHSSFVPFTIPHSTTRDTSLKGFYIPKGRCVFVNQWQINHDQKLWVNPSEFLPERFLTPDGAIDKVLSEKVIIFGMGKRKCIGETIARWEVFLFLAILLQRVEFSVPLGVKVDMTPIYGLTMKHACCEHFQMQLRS
# In short: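 Compounds first went through duplicate single-concentration testing at 10 uM against purified CYP1A1. Those passing a threshold such as 30% inhibition entered singleton dose-response, highest concentration 20 uM. Signal was fluorescence measured after 1 hour.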
# [15] = biological target: human CYP2B6, CYP2B6 (gene 1555) (UniProt P20813); assay: NVS_ADME_hCYP2B6: NovaScreen (NVS) CYP450-related Enzyme Activity (ADME) Assay for human CYP2B6 (AID 2283101; active = hit-call score of the fitted dose curve at least 0.9, where 1 is the maximum)
# Sequence of human CYP2B6, CYP2B6 (gene 1555) (P20813 whole entry, looked up): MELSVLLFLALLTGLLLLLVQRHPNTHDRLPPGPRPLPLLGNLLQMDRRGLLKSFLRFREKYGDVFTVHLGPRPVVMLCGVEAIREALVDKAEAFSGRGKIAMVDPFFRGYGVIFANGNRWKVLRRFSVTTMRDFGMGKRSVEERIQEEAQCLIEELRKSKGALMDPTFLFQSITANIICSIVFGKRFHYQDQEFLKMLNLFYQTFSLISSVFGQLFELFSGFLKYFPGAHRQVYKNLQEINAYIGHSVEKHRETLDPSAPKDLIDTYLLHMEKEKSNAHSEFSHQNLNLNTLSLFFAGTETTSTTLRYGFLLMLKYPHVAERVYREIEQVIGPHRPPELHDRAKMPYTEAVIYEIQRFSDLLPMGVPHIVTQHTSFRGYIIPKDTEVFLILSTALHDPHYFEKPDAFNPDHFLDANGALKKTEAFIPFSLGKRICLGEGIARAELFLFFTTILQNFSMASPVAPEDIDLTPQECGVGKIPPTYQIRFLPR
# In short: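 Cell-free recombinant enzyme assay with a fluorogenic substrate; fluorescence intensity read 1 hour after dosing. Loss of signal relative to acetonitrile negative control indicates inhibition. Primary screen run in duplicate at 10 uM, actives then tested in concentration series.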
# [16] = biological target: human CYP1A2, CYP1A2 (gene 1544) (UniProt P05177); assay: NVS_ADME_hCYP1A2: NovaScreen (NVS) CYP450-related Enzyme Activity (ADME) Assay for human CYP1A2 (AID 2283102; active = hit-call score of the fitted dose curve at least 0.9, where 1 is the maximum)
# Sequence of human CYP1A2, CYP1A2 (gene 1544) (P05177 whole entry, looked up): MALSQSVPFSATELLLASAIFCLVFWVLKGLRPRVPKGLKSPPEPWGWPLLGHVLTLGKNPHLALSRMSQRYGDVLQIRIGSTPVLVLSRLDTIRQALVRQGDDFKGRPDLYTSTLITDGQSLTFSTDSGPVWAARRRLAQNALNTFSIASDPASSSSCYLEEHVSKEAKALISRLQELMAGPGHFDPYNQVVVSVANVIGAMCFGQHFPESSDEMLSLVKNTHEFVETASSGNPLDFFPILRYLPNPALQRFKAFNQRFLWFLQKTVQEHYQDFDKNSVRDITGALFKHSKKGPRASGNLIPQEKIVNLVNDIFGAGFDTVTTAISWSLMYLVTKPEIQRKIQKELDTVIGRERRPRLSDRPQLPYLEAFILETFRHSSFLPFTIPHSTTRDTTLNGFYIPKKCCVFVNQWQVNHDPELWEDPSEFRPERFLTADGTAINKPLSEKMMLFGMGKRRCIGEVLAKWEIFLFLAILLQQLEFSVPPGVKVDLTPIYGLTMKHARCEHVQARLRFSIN
# In short: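 Compounds were tested at 10 uM in duplicate against recombinant CYP1A2 produced in insect cells. Enzyme activity was measured by fluorescence 0.5 h after dosing, with loss of signal versus acetonitrile control. Active compounds were re-tested in concentration series.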
# Sequence of Tumor necrosis factor (Homo sapiens) (P01375 whole entry, looked up): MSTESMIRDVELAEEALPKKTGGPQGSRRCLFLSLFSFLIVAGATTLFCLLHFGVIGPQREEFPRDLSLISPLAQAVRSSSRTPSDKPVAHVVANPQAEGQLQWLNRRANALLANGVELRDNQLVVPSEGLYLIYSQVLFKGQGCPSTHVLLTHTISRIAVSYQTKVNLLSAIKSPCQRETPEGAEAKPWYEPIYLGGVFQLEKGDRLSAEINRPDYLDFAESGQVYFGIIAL
# Sequence of E-selectin (Homo sapiens) (P16581 whole entry, looked up): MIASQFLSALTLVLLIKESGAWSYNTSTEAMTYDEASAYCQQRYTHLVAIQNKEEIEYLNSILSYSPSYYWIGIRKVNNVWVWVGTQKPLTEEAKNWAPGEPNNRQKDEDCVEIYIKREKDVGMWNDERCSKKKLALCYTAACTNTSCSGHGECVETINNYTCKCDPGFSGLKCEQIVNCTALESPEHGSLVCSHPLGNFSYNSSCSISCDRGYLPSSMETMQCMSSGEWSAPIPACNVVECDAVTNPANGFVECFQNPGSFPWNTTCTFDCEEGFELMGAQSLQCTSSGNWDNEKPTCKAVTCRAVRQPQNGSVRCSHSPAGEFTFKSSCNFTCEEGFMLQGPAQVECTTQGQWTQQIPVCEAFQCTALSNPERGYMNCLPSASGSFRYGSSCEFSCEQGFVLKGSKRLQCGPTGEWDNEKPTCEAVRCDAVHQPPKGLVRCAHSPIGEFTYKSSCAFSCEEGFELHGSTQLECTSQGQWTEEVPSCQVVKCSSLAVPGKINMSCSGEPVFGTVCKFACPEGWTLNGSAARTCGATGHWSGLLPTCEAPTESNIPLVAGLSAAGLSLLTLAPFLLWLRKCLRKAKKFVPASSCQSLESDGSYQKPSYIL
smiles,measurement,setting,value
CC1=C(/C=C/C(C)=C/C=C/C(C)=C/CO)C(C)(C)CCC1,AC50,[1],0.574 µM (active)
same,AC50,[2],8.45 µM (active)
same,outcome,[3],inactive
same,AC50,[4],5.39 µM (active)
same,AC50,[5],30.5 µM (active)
same,AC50,"CD38, CD38 (gene 952)",32.7 µM (active)
same,AC50,"CD40, CD40 (gene 958)",26.4 µM (active)
same,AC50,"CD69, CD69 (gene 969)",20.9 µM (active)
same,AC50,[6],20.9 µM (active)
same,AC50,[7],12.8 µM (active)
same,outcome,[8],inactive
same,outcome,[9],inactive
same,outcome,[10],inactive
same,AC50,[11],26.1 µM (active)
same,outcome,[12],inactive
same,outcome,[13],inactive
OC[C@@H](O)[C@@H](O)[C@H](O)[C@H](O)CO,outcome,[1],inactive
same,outcome,[2],inactive
same,outcome,[3],inactive
same,outcome,[4],inactive
same,outcome,[5],inactive
same,outcome,"CD38, CD38 (gene 952)",inactive
same,outcome,"CD40, CD40 (gene 958)",inactive
same,outcome,"CD69, CD69 (gene 969)",inactive
same,outcome,[6],inactive
same,outcome,[7],inactive
same,outcome,[9],inactive
same,outcome,[10],inactive
same,outcome,[11],inactive
Cc1ccc(Cl)cc1,outcome,[1],inactive
same,outcome,[2],inactive
same,outcome,[3],inactive
same,outcome,[4],inactive
same,outcome,[5],inactive
same,outcome,"CD38, CD38 (gene 952)",inactive
same,outcome,"CD40, CD40 (gene 958)",inactive
same,outcome,"CD69, CD69 (gene 969)",inactive
same,outcome,[6],inactive
same,outcome,[7],inactive
same,outcome,[8],inactive
same,outcome,[9],inactive
same,outcome,[10],inactive
same,outcome,[11],inactive
same,outcome,[12],inactive
Cc1cc(=O)[nH]c(=S)[nH]1,outcome,[1],inactive
same,outcome,[2],inactive
same,outcome,[3],inactive
same,outcome,[4],inactive
same,outcome,[5],inactive
same,outcome,"CD38, CD38 (gene 952)",inactive
same,outcome,"CD40, CD40 (gene 958)",inactive
same,outcome,"CD69, CD69 (gene 969)",inactive
same,outcome,[6],inactive
same,outcome,[7],inactive
same,outcome,[8],inactive
same,outcome,[9],inactive
same,outcome,[10],inactive
same,outcome,[11],inactive
same,outcome,[12],inactive
CC(=O)C(C)=CC1C(C)=CCCC1(C)C (configuration not stated),outcome,[1],inactive
same,outcome,[2],inactive
same,outcome,[3],inactive
same,outcome,[4],inactive
same,outcome,[5],inactive
same,outcome,"CD38, CD38 (gene 952)",inactive
same,outcome,"CD40, CD40 (gene 958)",inactive
same,outcome,"CD69, CD69 (gene 969)",inactive
same,outcome,[6],inactive
same,outcome,[7],inactive
same,outcome,[8],inactive
same,outcome,[9],inactive
same,outcome,[10],inactive
same,outcome,[11],inactive
same,outcome,[12],inactive
Cc1cccc([N+](=O)[O-])c1C,outcome,[1],inactive
same,outcome,[2],inactive
same,outcome,[3],inactive
same,outcome,[4],inactive
same,outcome,[5],inactive
same,outcome,"CD38, CD38 (gene 952)",inactive
same,outcome,"CD40, CD40 (gene 958)",inactive
same,outcome,"CD69, CD69 (gene 969)",inactive
same,outcome,[6],inactive
same,outcome,[7],inactive
same,outcome,[8],inactive
same,outcome,[9],inactive
same,outcome,[10],inactive
same,outcome,[11],inactive
same,outcome,[12],inactive
Cc1ccccc1Cl,outcome,[1],inactive
same,outcome,[2],inactive
same,outcome,[3],inactive
same,outcome,[4],inactive
same,outcome,[5],inactive
same,outcome,"CD38, CD38 (gene 952)",inactive
same,outcome,"CD40, CD40 (gene 958)",inactive
same,outcome,"CD69, CD69 (gene 969)",inactive
same,outcome,[6],inactive
same,outcome,[7],inactive
same,outcome,[8],inactive
same,outcome,[9],inactive
same,outcome,[10],inactive
same,outcome,[11],inactive
same,outcome,[12],inactive
CCOc1ccc2c(c1)C(C)=CC(C)(C)N2,AC50,[1],4.6 µM (active)
same,outcome,[2],inactive
same,outcome,[3],inactive
same,AC50,[4],3.97 µM (active)
same,outcome,[5],inactive
same,outcome,"CD38, CD38 (gene 952)",inactive
same,outcome,"CD40, CD40 (gene 958)",inactive
same,outcome,"CD69, CD69 (gene 969)",inactive
same,outcome,[6],inactive
same,outcome,[7],inactive
same,outcome,[8],inactive
same,AC50,[9],10.1 µM (active)
same,outcome,[10],inactive
same,AC50,[11],24.8 µM (active)
same,outcome,[12],inactive
same,outcome,[14],inactive
same,AC50,[15],11.6 µM (active)
same,outcome,[16],inactive
